# Source: the supplement of paper PMC8728848
# The sample as a whole holds a higher share of the strongest signals than the screen did.
# B1: FaeGad (Escherichia coli) (protein)
# chain: WMTGDFNGSVDIGGSITADDYRQKWEWEVGTGLNGFGSVLNDLTNGGTKLTITVTGNKPILLGRTKEAFATPVTSGVDGIPHIAFTDYEGASVELRNPDGETEKGLTYFVLPMKNAEGTKVGSVKVNASYAGALGRGGVTSADGELMSLFAEGSHAIFYGGLPTNVKNSELKGGSAAAARTELFGSLSKNDILGQIQRVNANITSLVNVPGSFNENMAYTDGSVVSVAYALGIANGQTIEATFNQAVTTSTQWSAPLNVAITYY
# Assays:
# Test in all cases: glycan array binding signal (z-score within array); higher = stronger binding
# Settings in all cases: glycan notation: IUPAC condensed, linker removed
# [1] = target: Fuc(a1-2)Gal(b1-3)GalNAc(b1-3)Gal(a1-4)Gal(b1-4)Glc
# Outline: (§1)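 The Consortium for Functional Glycomics database supplied 3228 glycan arrays, of which those lacking an available protein sequence were dropped. The binding signal, a within-array Z-score, was averaged across arrays of the same protein sequence and across linkers. Negative scores can be read as non-binding.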
# Fuc(a1-2)GlcNAc = target: Fuc(a1-2)GlcNAc
# Outline: as §1
# Gal(a1-6)Glc = target: Gal(a1-6)Glc
# Outline: as §1
# [2] = target: Gal(b1-3)[Fuc(a1-4)]GlcNAc(b1-3)Gal(b1-4)[Fuc(a1-3)]GlcNAc
# Outline: as §1
# Gal(b1-4)Glc6S = target: Gal(b1-4)Glc6S
# Outline: as §1
# [3] = target: Gal(b1-4)GlcNAc(b1-3)Gal(b1-4)Glc
# Outline: as §1
# Glc(a1-4)Glc = target: Glc(a1-4)Glc
# Outline: as §1
# Glc(a1-6)Glc(a1-6)Glc = target: Glc(a1-6)Glc(a1-6)Glc
# Outline: as §1
# Glc(b1-4)Glc = target: Glc(b1-4)Glc
# Outline: as §1
# [4] = target: GlcNAc(a1-3)Gal(b1-4)GlcNAc
# Outline: as §1
# [5] = target: GlcNAc(b1-4)GlcNAc(b1-4)GlcNAc
# Outline: as §1
# [6] = target: Man(a1-2)Man(a1-2)Man(a1-6)[Man(a1-3)]Man
# Outline: as §1
# [7] = target: Neu5Ac(a2-3)Gal(b1-4)[Fuc(a1-3)]GlcNAc
# Outline: as §1
# [8] = target: Neu5Ac(a2-3)Gal(b1-4)[Fuc(a1-3)]GlcNAc(b1-3)Gal(b1-4)[Fuc(a1-3)]GlcNAc(b1-3)Gal(b1-4)[Fuc(a1-3)]GlcNAc
# Outline: as §1
# Neu5Ac(a2-3)GalNAc = target: Neu5Ac(a2-3)GalNAc
# Outline: as §1
# [9] = target: Neu5Ac(a2-6)Gal(b1-4)GlcNAc(b1-3)Gal(b1-4)GlcNAc
# Outline: as §1
# [10] = target: Neu5Ac(a2-6)Gal(b1-4)GlcNAc(b1-3)Gal(b1-4)[Fuc(a1-3)]GlcNAc(b1-3)Gal(b1-4)[Fuc(a1-3)]GlcNAc
# Outline: as §1
# [11] = target: Neu5Ac(a2-8)Neu5Ac(a2-8)Neu5Ac
# Outline: as §1
binder,measurement,setting,value
B1,glycan array binding signal (z-score),[1],-0.404
same,glycan array binding signal (z-score),Fuc(a1-2)GlcNAc,-0.247
same,glycan array binding signal (z-score),Gal(a1-6)Glc,0.615
same,glycan array binding signal (z-score),[2],0.979
same,glycan array binding signal (z-score),Gal(b1-4)Glc6S,0.601
same,glycan array binding signal (z-score),[3],0.629
same,glycan array binding signal (z-score),Glc(a1-4)Glc,9.55
same,glycan array binding signal (z-score),Glc(a1-6)Glc(a1-6)Glc,10.2
same,glycan array binding signal (z-score),Glc(b1-4)Glc,3.57
same,glycan array binding signal (z-score),[4],0.188
same,glycan array binding signal (z-score),[5],0.137
same,glycan array binding signal (z-score),[6],1.83
same,glycan array binding signal (z-score),[7],-0.45
same,glycan array binding signal (z-score),[8],-0.187
same,glycan array binding signal (z-score),Neu5Ac(a2-3)GalNAc,-0.452
same,glycan array binding signal (z-score),[9],-0.289
same,glycan array binding signal (z-score),[10],-0.414
same,glycan array binding signal (z-score),[11],-0.377
